According to PubChem BioAssay (NCATS):
Records with an inconclusive call do not appear. Calls of active or inactive are those of the source. The call rests on the fitted dose curve.

Assay: A High-Content qHTS Against Drug Library for the Identification of Small Molecules that Inhibit DYT1 Early Onset Primary Dystonia-Associated Cell Pathology (AID 1645839)
Settings: HEK293 Flp-In EGFP-delE TorsinA, punctate imaging, 48 h; series mostly up to 46.1 µM; % pathology change, negative = correction: at the top concentration
From the text: Nicole Calakos M.D., Ph.D.
Duke University School of Medicine, Durham, NC
In DYT1 dystonia due to delGAG in the TOR1A gene, there is a robust and widely replicated finding of TorsinA protein mislocalization caused when the mutant protein is in excess of the wildtype protein (1-7). Stable HEK293 cell lines were created that replicate this phenomenon. Inducible expression of an EGFP-hu delE TorsinA encoding cDNA causes pronounced punctate cellular distribution. […] This phenotypic difference in EGFP-huTorsinA fusion protein distribution serves as an indicator of cell pathology. […] RNAi screen results with the assay were validated in DYT1 patient cell phenotypes, intersected with a known dystonia gene, and led to discovery of new human genetic dystonia associations.
The bioassay described herein is a high-content image screen with two readouts. The "%pathology" readout is the primary qHTS data channel, while the "cellcount" is the counterscreen qHTS channel. Desired active compounds are those that show inhibition in %pathology channel but no activity or minimal toxicity in cellcount readout.
1. Kustedjo, K., Bracey, M.H., and Cravatt, B.F. (2000). […] J. Biol. Chem. 275, 27933 - 27939.
2. Bragg, D.C., Kaufman, C.A., Kock, N., and Breakefield, X.O. (2004). Inhibition of N-linked glycosylation prevents inclusion formation by the dystonia-related mutant form of torsinA. Mol. Cell. Neurosci. 27, 417 - 426.
3. Gonzalez-Alegre, P., and Paulson, H.L. (2004). Aberrant Cellular Behavior of Mutant TorsinA Implicates Nuclear Envelope Dysfunction in DYT1 Dystonia. J. Neurosci. 24, 2593 - 2601.
4. Goodchild, R.E., and Dauer, W.T. (2004). Mislocalization to the nuclear envelope: an effect of the dystonia-causing torsinA mutation. Proc. Natl. Acad. Sci. U. S. A. 101, 847 - 852.
5. Kock, N., Allchorne, A.J., Sena-Esteves, M., Woolf, C.J., and Breakefield, X.O. (2006). RNAi blocks DYT1 mutant torsinA inclusions in neurons. Neurosci. Lett. 395, 201 - 205.
6. Hewett, J.W., Nery, F.C., Niland, B., Ge, P., Tan, P., Hadwiger, P., Tannous, B.A., Sah, D.W.Y., and Breakefield, X.O. (2008). siRNA knock-down of mutant torsinA restores processing through secretory pathway in DYT1 dystonia cells. Hum. Mol. Genet. 17, 1436 - 1445.
7. Calakos, N., Patel, V.D., Gottron, M., Wang, G., Tran-Viet, K.N., Brewington, D., Beyer, J.L., Steffens, D.C., Krishnan, R.R., and Zuchner, S. (2010). Functional evidence implicating a novel TOR1A mutation in idiopathic, late-onset focal dystonia. J. Med. Genet. 47, 646 - 650.
8. Rittiner* JE, Caffall* ZF, Hernandez-Martinez R, Sanderson SM, Pearson JL, Tsukayama KK, Liu AY, Xiao C, Tracy S, Shipman MK, Hickey P, Johnson J, Scott B, Stacy M, Saunders-Pullman R, Bressman S, Simonyan K, Sharma N, Ozelius LJ, Cirulli ET, Calakos N. Functional Genomic Analyses of Mendelian and Sporadic Disease Identify Impaired eIF2alpha Signaling as a Generalizable Mechanism for Dystonia. Neuron. 2016 Dec 21;92(6):1238-1251. doi: 10.1016/j.neuron.2016.11.012. Epub 2016 Dec 8. PMID: 27939583; PMCID: PMC5320521.
High-content, High-throughput Drug Screening Assay
The TorsinA mislocalization assay was modified from the previously published assay to accommodate compound testing in 1536 well format.1 Briefly, Flp-In T-REx 293 cells from Invitrogen in which a single copy of a cDNA is recombined into a specific genomic locus was used to create tetracycline-inducible expression of cDNA encoding either EGFP-hTOR1A (WT) or EGFP-delE hTOR1A (DYT1). WT and DYT1 cells were diluted to a concentration of 2 x 10^5 cells/mL in reduced serum media (DMEM High Glucose containing 1% tetracycline-tested FBS, 2 mM L-Glutamine, and 1% Penicillin/Streptomycin). 4 µl of WT cells and 4 µl of DTY1 cells were added to column 1 and columns 2-48, respectively, of a poly-D-lysine-coated, low base, black, clear bottom 1536 well plate (Corning, Corning, NY) using the BioRAPTR FRD Microfluidic Workstation (Beckman Coulter, Indianapolis, IN). The final cell number was 800 cells/well. […]

SMILES	% pathology change, negative = correction
Cc1cc(NC(=O)C2=C(O)c3ccccc3S(=O)(=O)N2C)no1	9.22% (inactive)
CC1(c2ccccc2)OC(C(=O)O)=CC1=O (stereo not given)	14.6% (inactive)
O=C(NCCCN1CCOCC1)c1ccc(Cl)cc1	3.27% (inactive)
CCOC(=O)[C@H](CCc1ccccc1)N[C@@H](C)C(=O)N1Cc2cc(OC)c(OC)cc2C[C@H]1C(=O)O	-0.664% (inactive)
Cc1c(I)c(=O)n(-c2ccccc2)n1C	21% (inactive)
CC[N+](C)(CC)CCOC(=O)C1c2ccccc2Oc2ccccc21	19.6% (inactive)
CCCNC(C)C(=O)Nc1c(C)csc1C(=O)OC (stereo not given)	-19.8% (inactive)
COc1ccc(Cc2cnc(N)nc2N)cc1OC	3.99% (inactive)
CNCc1ccccc1	-2.77% (inactive)
CC(=O)Nc1ccccc1	6.81% (inactive)
Cc1c(Cn2ccnc2)c2ccccc2n1CCC(=O)O	3.03% (inactive)
O=c1[nH]c2cc(C(F)(F)F)c(N3CCOCC3)cc2n(CP(=O)(O)O)c1=O	6.63% (inactive)
C[N+](C)(C)CC(O)CC(=O)[O-] (stereo not given)	-28% (inactive)
COC(=O)c1ccc(O)cc1	-7.95% (inactive)
CC(=O)N(CC(O)CN(C(C)=O)c1c(I)c(C(=O)NCC(O)CO)c(I)c(C(=O)NCC(O)CO)c1I)c1c(I)c(C(=O)NCC(O)CO)c(I)c(C(=O)NCC(O)CO)c1I (stereo not given)	2.31% (inactive)
CCCNC(C)(C)COC(=O)c1ccccc1	8.89% (inactive)
CCOc1ccc(C(=O)OCCN(CC)CC)cc1	-1.61% (inactive)
CC(C)NC[C@@H](O)COc1ccc(CC(N)=O)cc1	-3.01% (inactive)
O=C(O)Cc1cn(-c2ccccc2)nc1-c1ccc(Cl)cc1	12.7% (inactive)
O=C(O)CCC(=O)O	2.73% (inactive)

SMILES	% pathology change, negative = correction
CCCCCCCCCCOc1cc2c(=O)c(C(=O)OCC)c[nH]c2cc1OCC	23.7% [at 4.63 µM] (inactive)
Cc1ccc(S(=O)(=O)NC(=O)NC2CCCCC2)cc1	6.44% (inactive)
NS(=O)(=O)c1cc(C2(O)NC(=O)c3ccccc32)ccc1Cl (stereo not given)	7.51% (inactive)
C[C@@H]1CCC[C@H](C)N1	11.1% (inactive)
C/C(=C(\CCO)SS/C(CCO)=C(\C)N(C=O)Cc1cnc(C)nc1N)N(C=O)Cc1cnc(C)nc1N	-2.87% (inactive)
CCCOC(=O)c1ccc(N)cc1	-31.5% (inactive)
COCC(=O)Nc1c(I)c(C(=O)NCC(O)CO)c(I)c(C(=O)N(C)CC(O)CO)c1I (stereo not given)	1.05% (inactive)
CC1CCc2cc(F)cc3c(=O)c(C(=O)O)cn1c23 (stereo not given)	-13.4% [at 9.22 µM] (inactive)
CC(=O)[C@@]1(O)CC[C@H]2[C@@H]3C[C@H](C)C4=CC(=O)C=C[C@]4(C)[C@@]3(F)[C@@H](O)C[C@@]21C	-11.1% (inactive)
Cc1c(C(=O)NCCO)[n+](=O)c2ccccc2n1[O-]	-6.75% (inactive)
CCOC(=O)[C@H](CCc1ccccc1)N[C@@H](C)C(=O)N1CCC[C@H]1C(=O)O	-0.858% (inactive)
Cc1c(C)c2c(c(C)c1OC(=O)c1cccnc1)CC[C@@](C)(CCC[C@H](C)CCC[C@H](C)CCCC(C)C)O2	10.9% (inactive)
Cc1ncc(CO)c(CN)c1O	-2.06% (inactive)
CN1CCCN=C1COC(=O)C(O)(c1ccccc1)C1CCCCC1 (stereo not given)	-8.63% (inactive)
O=C(NCN1CCOCC1)c1cnccn1	-9.01% (inactive)
OC(CCN1CCCC1)(c1ccccc1)C1CCCCC1 (stereo not given)	-17.1% (inactive)
CC(=O)N[C@@H](CC(C)C)C(=O)O	-1.83% (inactive)
COc1ccc(C(=O)NCc2ccc(OCCN(C)C)cc2)cc1OC	0.0277% (inactive)
CCN(CC)CCOC(=O)C(c1ccccc1)c1ccccc1	14% (inactive)
CCCCCCCC(=O)OCC(COC(=O)CCCCCCC)OC(=O)CCCCCCC	21.2% (inactive)
